Results filed as inconclusive are left out. Activity calls are given as the source filed them. Unless noted, calls come from the whole dose curve; as a rule, active = well fitted curve in the direction sought with a large enough effect in the repeat runs; inconclusive = weak or mixed curves; inactive = no such curve, though single readings can be large; an effect the other way counts as inactive or inconclusive.
Experiments:
[1] = qHTS RealTime-Glo MT Cell Viability Assay in HepG2 cells - 24 hour (AID 1224867); note: nearly all actives have a fitted effect of over 50% in size; note: potency is the fitted concentration of half-maximal effect
Summary of the method: (§1)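 HepG2 cells (600/well) were dispensed with RealTime-Glo reagents, incubated 5 h at 37 °C, then treated with compounds in DMSO for up to 40 h. Nonlytic NanoLuc luminescence reflecting viable cells was read at each stated time point.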

[2] = qHTS RealTime-Glo MT Cell Viability Assay in HEK293 cells - 32 hour (AID 1224868); note: nearly all actives have a fitted effect of over 50% in size; note: potency is the fitted concentration of half-maximal effect
Summary of the method: (§2)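 HEK293 cells seeded with NanoLuc/prosubstrate reagent, rested 5 h at 37 C, then dosed and kept at 37 C up to 40 h. Nonlytic real-time luminescence from viable cells read at 0, 8, 16, 24, 32 and 40 h.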

[3] = A CellTox Green Cytotoxicity Assay to monitor cytotoxicity in HEK293 cells - 0 hour (AID 1224869); note: nearly all actives have a fitted effect of over 50% in size; note: potency is the fitted concentration of half-maximal effect
Summary of the method: (§3)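 Fluorescence intensity, read at 0, 8, 16, 24, 32 and 40 h of compound treatment, reflected dye binding to DNA of dead HEK293 cells; compounds (23 nL, DMSO) were added 5 h after plating cells with reagent.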

[4] = qHTS RealTime-Glo MT Cell Viability Assay in HepG2 cells - 40 hour (AID 1224870); note: nearly all actives have a fitted effect of over 50% in size; note: potency is the fitted concentration of half-maximal effect
Summary of the method: (§4)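 Real-time viability: cells seeded at 600 per well together with NanoLuc and cell-permeant prosubstrate, compounds added after 5 h incubation. Luminescence tracked at 0, 8, 16, 24, 32 and 40 h of exposure.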

[5] = A CellTox Green Cytotoxicity Assay to monitor cytotoxicity in HEK293 cells - 40 hour (AID 1224871); note: nearly all actives have a fitted effect of over 45% in size; note: potency is the fitted concentration of half-maximal effect
Summary of the method: as §3

[6] = qHTS RealTime-Glo MT Cell Viability Assay in HEK293 cells - 16 hour (AID 1224872); note: nearly all actives have a fitted effect of over 50% in size; note: potency is the fitted concentration of half-maximal effect
Summary of the method: as §2

[7] = qHTS RealTime-Glo MT Cell Viability Assay in HepG2 cells - 8 hour (AID 1224873); note: nearly all actives have a fitted effect of over 55% in size; note: potency is the fitted concentration of half-maximal effect
Summary of the method: as §4

[8] = A CellTox Green Cytotoxicity Assay to monitor cytotoxicity in HEK293 cells - 24 hour (AID 1224875); note: nearly all actives have a fitted effect of over 45% in size; note: potency is the fitted concentration of half-maximal effect
Summary of the method: as §3

[9] = A CellTox Green Cytotoxicity Assay to monitor cytotoxicity in HepG2 cells - 16 hour (AID 1224876); note: nearly all actives have a fitted effect of over 45% in size; note: potency is the fitted concentration of half-maximal effect
Summary of the method: (§5)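 Using 1536-well format, dye-containing HepG2 suspension was seeded, allowed 5 h at 37 C/5% CO2, dosed by pintool with compounds, positive and negative controls, and imaged for fluorescence across 40 h.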

[10] = qHTS RealTime-Glo MT Cell Viability Assay in HepG2 cells - 32 hour (AID 1224877); note: nearly all actives have a fitted effect of over 55% in size; note: potency is the fitted concentration of half-maximal effect
Summary of the method: as §1

[11] = A CellTox Green Cytotoxicity Assay to monitor cytotoxicity in HepG2 cells - 24 hour (AID 1224878); note: nearly all actives have a fitted effect of over 45% in size; note: potency is the fitted concentration of half-maximal effect
Summary of the method: as §5

[12] = A CellTox Green Cytotoxicity Assay to monitor cytotoxicity in HepG2 cells - 40 hour (AID 1224879); note: nearly all actives have a fitted effect of over 40% in size; note: potency is the fitted concentration of half-maximal effect
Summary of the method: as §5

[13] = A CellTox Green Cytotoxicity Assay to monitor cytotoxicity in HEK293 cells - 32 hour (AID 1224881); note: nearly all actives have a fitted effect of over 40% in size; note: potency is the fitted concentration of half-maximal effect
Summary of the method: as §3

[14] = qHTS assay to identify small molecule antagonists of the estrogen related receptor (ERR) signaling pathway from Tox21 library (AID 1224848); note: nearly all actives have a fitted effect of over 50% in size; note: potency is the fitted concentration of half-maximal effect
Summary of the method: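 Antagonist-mode screen of the Tox21 10K library in an NTP-provided ERR reporter cell line; 18 h compound exposure at 37 C, luminescence measured with ONE-Glo.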

[15] = qHTS assay to identify small molecule agonists of the estrogen related receptor (ERR) signaling pathway from Tox21 library (AID 1224849; calls by dose curve; note: nearly all actives have a fitted effect of over 15% in size); conditions: ERR reporter cell line, ONE-Glo luciferase, 18 h; at 92.4 µM (top of the series) unless noted
Summary of the method: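 Screening used an NTP-provided ERR luciferase cell line. Compounds in DMSO were added 6 h after seeding and left 18 h at 37 C before a 30 min ONE-Glo step and luminescence reading.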

[16] = qHTS RealTime-Glo MT Cell Viability Assay in HEK293 cells - 40 hour (AID 1224874); conditions: RealTime-Glo luminescence; max response: stronger effect = lower value; note: nearly all actives have a fitted effect of over 50% in size; note: potency is the fitted concentration of half-maximal effect
Summary of the method: (§6)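 Viable HEK293 cells reduce a cell-permeant prosubstrate; the product diffuses out and is consumed by NanoLuc in the medium to give light. Compounds went in after a 5 h incubation and plates were read over the treatment course.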

[17] = qHTS RealTime-Glo MT Cell Viability Assay in HEK293 cells - 0 hour (AID 1224880)
Summary of the method: as §6

[18] = qHTS assay to identify small molecule agonists of H2AX - cell viability counter screen (AID 1224847; calls by dose curve;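 note: wild-type CHO-K1 cells; top concentration of the series differs between compounds; nearly all actives have a fitted effect of over 30% in size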)
Summary of the method: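 Cells plated first: CHO-K1, 1000 per well in 10% FBS medium, incubated overnight at 37C. Then 15-point compound titration added (final DMSO 0.76%) for 3 hr. Finally CellTiter-Glo added and luminescence read.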
% is set by controls: 0 for no effect and ±100 for the full control effect.

CC(NCCC(c1ccccc1)c1ccccc1)c1ccccc1 (configuration not stated)
active: Potency [1] 21.3 µM | Potency [2] 19 µM | Potency [4] 21.3 µM | Potency [5] 21.3 µM | Potency [6] 21.3 µM | Potency [7] 21.3 µM | Potency [8] 21.3 µM | Potency [9] 23.9 µM | Potency [10] 23.9 µM | Potency [11] 16.9 µM | Potency [12] 15.1 µM | Potency [13] 21.3 µM
inactive: Potency [3]

NC1(c2ccc(-c3nc4ccn5c(=O)[nH]nc5c4cc3-c3ccccc3)cc2)CCC1
active: Potency [14] 3.35 µM | Potency [1] 23.9 µM | Potency [2] 1.9 µM | Potency [5] 26.8 µM | Potency [6] 6.01 µM | Potency [16] 1.07 µM
inactive: activity change, positive = activation [15] -52.3% [at 42.5 µM] | Potency [3]

CCC(C)(C)c1cc(O)c(C(C)(C)CC)cc1O
active: Potency [14] 68.6 µM | Potency [2] 30.9 µM | Potency [6] 21.9 µM | Potency [16] 34.7 µM | Potency [12] 49 µM
inactive: activity change, positive = activation [15] -67.5% | Potency [3] | Potency [4] | Potency [9] | Potency [17]

COc1cc(C=C2CCC/C(=C\c3ccc(O)c(OC)c3)C2=O)ccc1O
active: Potency [14] 8.41 µM | Potency [2] 23.9 µM | Potency [4] 23.9 µM | Potency [6] 21.3 µM | Potency [16] 21.3 µM | Potency [10] 23.9 µM | Potency [11] 23.9 µM | Potency [12] 21.3 µM
inactive: activity change, positive = activation [15] -63.1% [at 42.5 µM] | Potency [3] | Potency [7] | Potency [8] | Potency [13]

N#CSCSc1nc2ccccc2s1
inactive: Potency [3] | Potency [17]
active: Potency [1] 38.9 µM | Potency [2] 19.5 µM | Potency [4] 24.5 µM | Potency [5] 11 µM | Potency [6] 15.5 µM | Potency [7] 49 µM | Potency [16] 19.5 µM | Potency [9] 54.9 µM | Potency [10] 30.9 µM | Potency [11] 43.6 µM | Potency [12] 21.9 µM | Potency [13] 12.3 µM

C=CC(=O)OCC(O)COc1ccccc1 (configuration not stated)
inactive: Potency [3] | Potency [4] | Potency [6] | max response [16] 8.54% | Potency [8] | Potency [9] | Potency [10] | Potency [11] | Potency [17]

Cc1cccc(C)c1NC(=O)CN1CCN(CCCC(c2ccc(F)cc2)c2ccc(F)cc2)CC1
inactive: Potency [3]
active: Potency [1] 23.9 µM | Potency [2] 9.52 µM | Potency [4] 23.9 µM | Potency [5] 21.3 µM | Potency [6] 10.7 µM | Potency [16] 10.7 µM | Potency [9] 26.8 µM | Potency [10] 23.9 µM | Potency [11] 23.9 µM | Potency [12] 23.9 µM | Potency [13] 19 µM

C/C=C/C=N/NC(=O)c1ccncc1
inactive: Potency [18] | Potency [1] | Potency [4] | Potency [6] | max response [16] 11.4% | Potency [9] | Potency [10] | Potency [11] | Potency [12] | Potency [17]

COC(=O)[C@]1(C)CCC[C@@]2(C)[C@H]1CC=C1C=C(C(C)C)CC[C@@H]12
inactive: activity change, positive = activation [15] -22.1% | Potency [1] | Potency [2] | Potency [6] | Potency [7] | max response [16] -2.95% | Potency [10]
active: Potency [3] 24.5 µM | Potency [5] 38.9 µM | Potency [8] 38.9 µM | Potency [9] 24.5 µM | Potency [11] 24.5 µM | Potency [13] 38.9 µM

Cc1c(-c2ccc(O)cc2)n(Cc2ccc(OCCN3CCCCCC3)cc2)c2ccc(O)cc12
active: Potency [1] 15.1 µM | Potency [4] 9.52 µM | Potency [5] 16.9 µM | Potency [6] 2.68 µM | Potency [7] 23.9 µM | Potency [16] 3.38 µM | Potency [8] 21.3 µM | Potency [9] 23.9 µM | Potency [10] 9.52 µM | Potency [11] 19 µM | Potency [12] 8.49 µM | Potency [13] 19 µM
inactive: Potency [3] | Potency [17]

Clc1ccc(C(Cn2ccnc2)OCc2c(Cl)cccc2Cl)c(Cl)c1 (configuration not stated)
active: Potency [14] 26.6 µM | Potency [2] 16.9 µM | Potency [16] 16.9 µM
inactive: activity change, positive = activation [15] -58.8% [at 42.5 µM] | Potency [3] | Potency [4] | Potency [8] | Potency [10]

CCCCCCC(C)Nc1ccc(Nc2ccccc2)cc1 (configuration not stated)
inactive: Potency [3] | Potency [8] | Potency [9] | Potency [11] | Potency [12] | Potency [13]
active: Potency [2] 24.5 µM | Potency [6] 19.5 µM | Potency [16] 21.9 µM

Nc1cc(Cl)c([N+](=O)[O-])cc1O
inactive: Potency [14] | activity change, positive = activation [15] -13.4% | Potency [1] | Potency [3] | Potency [4] | Potency [5] | Potency [7] | Potency [8] | Potency [9] | Potency [10] | Potency [11] | Potency [12] | Potency [17] | Potency [13]

CC(C)c1cccc(C(C)C)c1N1C(=O)c2ccc(O)cc2C1=O
inactive: Potency [3] | Potency [17]
active: Potency [1] 49 µM | Potency [4] 43.6 µM | Potency [5] 49 µM | Potency [7] 43.6 µM | Potency [9] 24.5 µM | Potency [10] 43.6 µM | Potency [11] 24.5 µM | Potency [12] 24.5 µM

COC(=O)NCCC[Si](OC)(OC)OC
inactive: Potency [14] | activity change, positive = activation [15] -7.77% | Potency [1] | Potency [2] | Potency [3] | Potency [4] | Potency [5] | Potency [6] | Potency [7] | max response [16] 15.5% | Potency [9] | Potency [10] | Potency [11] | Potency [12] | Potency [17]
